Data taken from PubChem BioAssay (NCATS).
Several values for one entry are separate records, joined by “and”; a condition that tells them apart may be missing. Identical values can stand only once. Records with an inconclusive call do not appear. Activity calls are given as the source filed them. Unless noted, the call rests on the fitted dose curve; in most records, active means well fitted curve in the direction sought with a large enough effect; inconclusive means small, poorly fitted or top-dose-only effect, or another doubt; inactive means no such curve, though single readings can be large; an effect the other way counts as inactive or inconclusive.

Tests used:
[1] = target: Tumor necrosis factor (Homo sapiens) (UniProt P01375); test: qHTS assay to identify small molecules that stimulate Tumor Necrosis Factor-alpha (TNF-alpha) secretion (AID 651757; active means well fitted curve in the direction sought with a large enough effect in the signal ratio; the % refers to the signal ratio; further: 0% is about no effect); conditions: Human cells, HTRF 665/615 ratio; series mostly up to 92.2 µM
Tumor necrosis factor (Homo sapiens), sequence (P01375 whole entry, looked up): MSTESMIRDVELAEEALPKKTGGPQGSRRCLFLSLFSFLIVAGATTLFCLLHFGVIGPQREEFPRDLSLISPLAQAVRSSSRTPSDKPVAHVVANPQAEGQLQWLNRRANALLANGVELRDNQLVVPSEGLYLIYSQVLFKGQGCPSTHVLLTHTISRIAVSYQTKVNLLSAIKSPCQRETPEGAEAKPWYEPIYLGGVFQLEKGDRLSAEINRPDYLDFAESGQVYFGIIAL
How it was run: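 Secreted TNF-alpha quantified by TR-FRET sandwich of two labeled anti-TNF-alpha antibodies, incubated 3 hr at room temperature. Preceded by 17 hr, 37 C compound treatment of THP-1 cells at 3000 cells/well.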

[2] = qHTS assay for environmental chemicals that activate the Aryl hydrocarbon Receptor (AhR) signaling pathway (AID 651777); conditions: 1A2-DRE human hepatoma cells, luciferase, 24 h; stronger effect = higher value; further: % of control where 0% means no effect; nearly all actives have a fitted effect of over 15% in size
How it was run: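 Following a 24 hr incubation with test chemicals at 37 C and 5% CO2, 1A2-DRE human hepatoma cells received One-Glo reagent; after 30 min at room temperature, luciferase output reflected CYP1A2 induction via AhR.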

[3] = target: Peroxisome proliferator-activated receptor alpha (Homo sapiens) (UniProt Q07869); test: qHTS assay for small molecule agonists of the peroxisome proliferator-activated receptor alpha (PPARalpha) signaling pathway (AID 651778); conditions: PathHunter PPARalpha complementation, chemiluminescence, 6 h; max response: stronger effect = higher value; further: potency means the concentration at half of the fitted maximal effect; on max response: % of control where 0% means no effect
Peroxisome proliferator-activated receptor alpha (Homo sapiens), sequence (Q07869 whole entry, looked up): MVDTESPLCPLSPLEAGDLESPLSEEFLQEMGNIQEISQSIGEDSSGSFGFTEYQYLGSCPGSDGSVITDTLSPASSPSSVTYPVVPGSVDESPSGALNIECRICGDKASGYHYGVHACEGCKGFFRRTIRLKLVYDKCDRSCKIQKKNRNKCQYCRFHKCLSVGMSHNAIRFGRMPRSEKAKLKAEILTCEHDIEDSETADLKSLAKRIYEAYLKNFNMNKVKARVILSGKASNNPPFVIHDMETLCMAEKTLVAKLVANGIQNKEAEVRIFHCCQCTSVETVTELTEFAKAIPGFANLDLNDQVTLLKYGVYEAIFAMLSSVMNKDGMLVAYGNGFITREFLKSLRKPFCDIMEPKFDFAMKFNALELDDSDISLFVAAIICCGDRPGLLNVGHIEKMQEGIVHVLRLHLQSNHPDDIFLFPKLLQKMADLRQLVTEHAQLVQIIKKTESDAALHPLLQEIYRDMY
How it was run: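 Cells plated at 2,000/well and held overnight at 37 C, 5% CO2, then compound added by pin tool for 6 hr; after PathHunter detection reagent and 60 min at room temperature, chemiluminescence from enzyme complementation was read.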

[4] = target: Nuclear receptor ROR-gamma (Homo sapiens) (UniProt P51449); test: qHTS assay for small molecule antagonists of the retinoid-related orphan receptor gamma (ROR-gamma) signaling pathway (AID 651802); conditions: ROR-gamma antagonist cell reporter assay; series mostly up to 92.2 µM;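 further: CHO cells with doxycycline-induced ROR-gamma expression; luciferase reporter luminescence driven by ROR response element; on the % scale 0 is the no-effect control and ±100 the full control effect; nearly all actives have a fitted effect of over 60% in size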
Nuclear receptor ROR-gamma (Homo sapiens), sequence (P51449 whole entry, looked up): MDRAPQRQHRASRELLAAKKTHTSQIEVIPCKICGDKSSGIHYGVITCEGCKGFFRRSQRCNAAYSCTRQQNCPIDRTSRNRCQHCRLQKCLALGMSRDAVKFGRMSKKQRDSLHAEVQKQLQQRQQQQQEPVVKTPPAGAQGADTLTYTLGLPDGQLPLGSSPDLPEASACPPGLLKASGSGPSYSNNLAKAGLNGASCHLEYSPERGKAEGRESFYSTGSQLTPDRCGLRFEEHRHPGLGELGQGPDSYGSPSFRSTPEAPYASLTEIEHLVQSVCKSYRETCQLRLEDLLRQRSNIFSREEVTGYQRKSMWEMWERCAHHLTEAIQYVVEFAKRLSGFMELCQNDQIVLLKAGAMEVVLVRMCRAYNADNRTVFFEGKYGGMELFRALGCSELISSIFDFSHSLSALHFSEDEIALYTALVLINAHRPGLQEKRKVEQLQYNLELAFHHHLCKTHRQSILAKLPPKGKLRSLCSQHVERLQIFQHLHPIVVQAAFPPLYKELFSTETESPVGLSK
How it was run: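 Luminescence (One-Glo, 30 min RT) measured 16 h after compound addition and doxycycline induction at 37C. Reporter: RORE-luciferase under TET-inducible ROR-gamma in CHO cells.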

[5] = qHTS assay for small molecule antagonists of the retinoid-related orphan receptor gamma (ROR-gamma) signaling pathway - cell viability counter screen (AID 720652; active means well fitted curve in the direction sought with a large enough effect in the repeat runs; an effect the other way counts as inactive or inconclusive;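 further: CHO reporter cells with doxycycline-induced ROR-gamma expression; compound exposure lasted 16 hr before ATP read; on the % scale 0 is the no-effect control and ±100 the full control effect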); conditions: RORgamma reporter cell line viability counter screen; series mostly up to 92.2 µM
How it was run: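 Cytotoxicity counter screen: intracellular ATP (CellTiter-Glo luminescence) measured in the doxycycline-induced CHO RORE-luciferase reporter line after 16 hr compound exposure at 37 C, 5% CO2.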

[6] = qHTS assay for small molecule agonists of the antioxidant response element (ARE) signaling pathway measured by Nrf2-dependant transcriptional activity - cell viability counter screen (AID 720653; active means well fitted curve in the direction sought with a large enough effect in the repeat runs; an effect the other way counts as inactive or inconclusive; further: on the % scale 0 is the no-effect control and ±100 the full control effect); conditions: ARE-bla HepG2 viability, CellTiter-Glo ATP luminescence, 16 h; stronger effect = lower value
How it was run: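 ARE-bla HepG2 cells (2,000/well) rested 5 hrs at 37C/5% CO2, then exposed to compounds in DMSO for 16 hrs. Viability was read in the same wells as intracellular ATP by luminescence, 30 min at room temperature after reagent addition.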

[7] = qHTS assay for cell viability of HEK293 cells (AID 743288); conditions: ATP luminescence (CellTiter-Glo), 18 h, stronger effect = lower value; further: on the % scale 0 is the no-effect control and ±100 the full control effect; nearly all actives have a fitted effect of over 50% in size
How it was run: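 Viable-cell counts were inferred from luciferase-based ATP content in HEK293 cells seeded at 2,000/well, pre-incubated ≥5 h, then dosed with DMSO-solubilised compounds for 18 h at 37 C.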

[8] = qHTS assay for cell viability of the p53RE-bla HCT-116 cell line (AID 743292); conditions: p53RE-bla HCT-116 viability, ATP luminescence, 16 h; series mostly up to 95 µM; further: on the % scale 0 is the no-effect control and ±100 the full control effect; nearly all actives have a fitted effect of over 55% in size
How it was run: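 After plating at 4,000 cells per well and a 5 h rest at 37 C, HCT-116 cells carrying p53RE-bla received test chemicals in DMSO. Sixteen hours later at 37 C, CellTiter-Glo was added and luminescence recorded following 30 min at room temperature.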

[9] = target: Tyrosine-protein kinase Yes (Homo sapiens) (UniProt P07947); test: qHTS for small molecule inhibitors of Yes1 kinase: Primary Screen (AID 686947); conditions: Yes1 kinase biochemical qHTS inhibition; series mostly up to 76.9 µM;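 further: plate controls were DMSO with enzyme for no effect and no-enzyme DMSO wells for full effect; nearly all actives have a fitted effect of over 60% in size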
Tyrosine-protein kinase Yes (Homo sapiens), sequence (P07947 whole entry, looked up): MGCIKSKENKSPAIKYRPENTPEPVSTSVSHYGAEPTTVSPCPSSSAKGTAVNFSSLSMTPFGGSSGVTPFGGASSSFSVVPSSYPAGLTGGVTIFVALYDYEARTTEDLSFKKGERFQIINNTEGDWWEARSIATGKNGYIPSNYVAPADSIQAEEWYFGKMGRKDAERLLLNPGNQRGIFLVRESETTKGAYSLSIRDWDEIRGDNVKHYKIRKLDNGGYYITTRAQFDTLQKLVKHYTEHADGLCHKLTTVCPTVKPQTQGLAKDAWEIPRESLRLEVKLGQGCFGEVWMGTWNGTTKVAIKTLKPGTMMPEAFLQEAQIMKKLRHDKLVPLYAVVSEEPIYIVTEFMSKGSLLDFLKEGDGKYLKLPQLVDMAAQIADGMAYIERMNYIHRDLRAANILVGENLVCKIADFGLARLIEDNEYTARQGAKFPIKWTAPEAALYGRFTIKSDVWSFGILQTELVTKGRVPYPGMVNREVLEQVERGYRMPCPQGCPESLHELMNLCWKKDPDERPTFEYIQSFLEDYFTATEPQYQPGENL
How it was run: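 ADP-Glo luminescence reports ADP formed by 4 nM Yes1 phosphorylating poly(E4Y) (0.3 mg/mL) with 0.1 mM ATP for 60 min at room temperature, following 20 min compound preincubation; normalised between DMSO wells with and without enzyme.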

[10] = qHTS for small molecule inhibitors of Yes1 kinase: Counter Assay (AID 686950); conditions: series mostly up to 76.9 µM;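 further: no kinase present so only ADP-Glo detection of a fixed ADP amount is tested; luminescence from ADP-Glo reporting ADP in a fixed ATP and ADP mixture; 0% = DMSO wells with ATP plus ADP and -100% = ATP-only wells without ADP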
How it was run: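 Measuring interference with ADP-Glo, the assay ran 60 min at room temperature on an ATP/ADP mix lacking enzyme. Values were normalized to ATP-plus-ADP (maximum) and ATP-only (minimum) DMSO controls.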

[11] = qHTS profiling for inhibitors of Plasmodium falciparum (3D7) proliferation (AID 743322; call rule not given here;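 further: infected erythrocytes exposed to compound for 72 h before lysis; 100% = DMSO vehicle wells and 0% = 0.29 µM artemisinin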); conditions: P. falciparum 3D7 proliferation; at 28.7 µM (top of the series) unless noted
How it was run: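 Parasite DNA was quantified by SYBR Green I fluorescence (ex 485, em 535 nm) after overnight lysis in saponin/Triton buffer at room temperature. Cultures at 0.3% parasitemia and 2.5% hematocrit were first exposed to compound for 72 h at 37 C; signals were normalised to artemisinin (0.29 uM) and vehicle wells.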

[12] = qHTS profiling for inhibitors of Plasmodium falciparum (DD2) proliferation (AID 743323; call rule not given here); conditions: lower = more inhibition; at 28.7 µM (top of the series) unless noted
How it was run: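 Parasite proliferation measured via DNA-dye fluorescence, as uninfected erythrocytes lack DNA. Cultures at 0.3% parasitemia and 2.5% hematocrit incubated 72 h with compound; signal scaled between vehicle and 0.29 uM artemisinin wells.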

[13] = qHTS assay to identify small molecules that stimulate interleukin-8 (IL-8) secretion (AID 651758; active means well fitted activation curve with a large enough effect in the signal ratio; the % refers to the signal ratio; further: potency means the concentration at half of the fitted maximal effect; on activation: 0% is about no effect); conditions: HTRF ratio (665/615); series mostly up to 92.2 µM
How it was run: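 Quantitative HTS in THP-1 monocytic cells at 2000 cells per well, with 16 hrs compound incubation at 37 C. IL-8 in the medium was then quantified by HTRF immunoassay, read after 1-3 hrs at room temperature.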

[14] = qHTS assay for small molecule agonists of the antioxidant response element (ARE) signaling pathway measured by Nrf2-dependant transcriptional activity (AID 720636; active means well fitted curve in the direction sought with a large enough effect in the repeat runs; an effect the other way counts as inactive or inconclusive;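 further: HepG2 cells with an ARE-driven luciferase reporter; % of control where 0% means no effect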); conditions: ARE-luc HepG2, Nrf2 luciferase reporter, 16 h; series mostly up to 92.4 µM
How it was run: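 ONE-Glo luminescence, read 30 min after reagent addition at room temperature, reflected ARE reporter activity in HepG2 cells that had been incubated with compound for 16 hr at 37 C in 1% dialyzed FBS.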

[15] = qHTS Assay for Identifying Gametocytocidal Compounds (AID 743244); further: potency means the concentration at half of the fitted maximal effect;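 on max response: on the % scale 0 is the no-effect control and ±100 the full control effect; actives lower the fluorescent signal which means gametocytes are killed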; conditions: P. falciparum 3D7 stage III-V gametocytes, alamarBlue, 72 h; max response: stronger effect = lower value
How it was run: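 Using 20,000 stage III–V 3D7 gametocytes per well, compounds were incubated 72 h under 37 °C/5% CO2. Viability was then assessed by 24 h alamarBlue reduction, measured fluorometrically at 525/598 nm.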

CCOc1ccc2c(c1)C(C)=CC(C)(C)N2
inactive: outcome [1] | activation [2] 3.55% and 2.98% | max response [3] -4.24% and -2.12% | outcome [4] | outcome [5] | max response [6] -1.53% and -25.3% | max response [7] -17.1% and -27.7% | outcome [8]

CN(NC(=O)CC(=O)NN(C)C(=S)c1ccccc1)C(=S)c1ccccc1
4.04% [at 57.5 µM]: activity, percent of control [12]
2.19% [at 57.5 µM]: remaining parasite growth % (stronger effect = lower value) [11]
inactive: Potency [9] | outcome [10]

CC(O)CO (stereo unspecified)
inactive: outcome [1] | Potency [13] | activation [2] -1.84% and -0.0903% | max response [3] 4.63% and -8.84% | outcome [4] | outcome [14] | outcome [5] | max response [6] -5.98% and -4.66% | max response [15] 5.22% | max response [7] 4.22% and 2.43% | outcome [8]

O=c1cc(C2=CC=CC3Sc4ccccc4SC23)oc(N2CCOCC2)c1 (stereo unspecified)
90.9%: remaining parasite growth % (stronger effect = lower value) [11]
inactive: Potency [9] | outcome [10]
88.7%: activity, percent of control [12]

Cc1ccccc1
inactive: outcome [1] | activation [2] 0.0379% and -2.19% | max response [3] 0.399% and -0.58% | outcome [4] | outcome [14] | outcome [5] | max response [6] 6.91% and 8.68% | max response [15] 2.65% | max response [7] 1.99% and 6.48% | outcome [8]

IC(I)I
inactive: outcome [1] | Potency [13] | activation [2] 3.72% | max response [3] -6.19% and -2.33% | outcome [14] | outcome [5] | max response [6] 1.96% and -3.08% | max response [15] 8.07% | max response [7] -1.78% and -16.4% | outcome [8]

CC(NC(=O)Cc1cc(F)cc(F)c1)C(=O)NC(C(=O)OC(C)(C)C)c1ccccc1 (stereo unspecified)
inactive: Potency [9] | outcome [10] | max response [15] 8.47%
97.7%: activity, percent of control [12]
103%: remaining parasite growth % (stronger effect = lower value) [11]

Cc1nnc(C(C)C)n1C1CC2CCC(C1)N2CC[C@H](NC(=O)C1CCC(F)(F)CC1)c1ccccc1 (stereo partly specified)
111%: remaining parasite growth % (stronger effect = lower value) [11]
inactive: outcome [10] | max response [15] 3.23%
102%: activity, percent of control [12]

CCCCC/C=C\C/C=C\CCCCCCCC(=O)O
active: Potency [3] 44.7 µM and 28.2 µM
inactive: outcome [1] | activation [2] 0.916% and -0.698% | outcome [4] | outcome [14] | outcome [5] | max response [6] -8.45% and -16.5% | max response [15] 0.52% | max response [7] -9.3% and -9.38% | outcome [8]

CCCCCCCCCCCCCCCCCCOP(=O)([O-])OC1CC[N+](C)(C)CC1
98.6% [at 18.4 µM]: remaining parasite growth % (stronger effect = lower value) [11]
inactive: Potency [9] | outcome [10]
114% [at 18.4 µM]: activity, percent of control [12]

CCC1(O)CC2CN(CCc3c([nH]c4ccccc34)[C@@](C(=O)OC)(c3cc4c(cc3OC)N(C=O)[C@H]3[C@](O)(C(=O)OC)[C@H](OC(C)=O)[C@]5(CC)C=CCN6CC[C@]43[C@@H]65)C2)C1 (stereo partly specified)
inactive: Potency [9] | outcome [10] | max response [15] -18.4%
8.01%: remaining parasite growth % (stronger effect = lower value) [11]
13.7%: activity, percent of control [12]

O=C(O)CC/C=C\CC[C@H]1[C@@H](N2CCCCC2)[C@@H](O)C[C@@H]1OCc1ccc(-c2ccccc2)cc1
86.9%: activity, percent of control [12]
inactive: Potency [9] | outcome [10] | max response [15] 3.93%
58.6%: remaining parasite growth % (stronger effect = lower value) [11]

Nc1ccn([C@H]2CS[C@@H](CO)O2)c(=O)n1
inactive: outcome [1] | activation [2] 0.73% | max response [3] -3.53% | outcome [4] | outcome [14] | outcome [5] | max response [6] 4.54% | max response [15] 6.99% and 7.67% | max response [7] -4.28% | outcome [8]

CC1=CCC(C(C)(C)O)CC1 (stereo unspecified)
inactive: activation [2] 0.596% | max response [3] -2.04% | outcome [14] | max response [6] 3.37% | max response [15] -0.0478% | max response [7] -13.3% | outcome [8]

CC(C)(C)NC(=O)[C@@H]1C[C@@H]2CCCC[C@@H]2CN1C[C@@H](O)[C@H](Cc1ccccc1)NC(=O)[C@H](CC(N)=O)NC(=O)c1ccc2ccccc2n1
active: Potency [15] 10 µM
inactive: outcome [1] | activation [2] 0.529% | max response [3] -0.457% | max response [6] -9.17% | max response [7] -26%

CC1=C(/C=C/C(C)=C/C=C/C(C)=C/CO)C(C)(C)CCC1
inactive: outcome [1] | activation [2] 1.25% and 1.27% | max response [3] -3.78% and -1.63% | max response [6] -15.5% and 5.78% | max response [15] 11.8% | max response [7] -9.33% and -12.3% | outcome [8]
active: Potency [13] 37.6 µM
